Compound activity: PubChem, National Center for Advancing Translational Sciences (NCATS)
PNC inhibitor: inhibitors of perinucleolar compartment assembly; PC3M PTB-GFP, PNC prevalence imaging, 16 h; hits give low values; activity change (PNC), negative = inhibition, % at 10 µM; AID 2417; actives 3.1% (n = 140,000);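 active = readout at or below -70, meaning at least 70% loss of cells showing the perinucleolar compartment, a nuclear body marking cancer cells; inconclusive = readout between -30 and a set limit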;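 note: plate controls were DMSO wells for no effect and camptothecin positive control wells for full effect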
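Compounds are pinned in duplicate onto adhered PC3M cells stably expressing GFP-tagged PTB and incubated 16 h at 37 C. Cells are then fixed, nuclei stained with Hoechst, and PNC-positive cells counted.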
ALOX12 inhib: inhibitors of human 12-lipoxygenase (ALOX12); actives 0.12% (n = 150,000); purified 12-hLO, xylenol orange hydroperoxide absorbance; Potency, µM (top dose mostly 57.1 µM), for the others: top-dose activity change, negative = inhibition, usual class: inhibitors; AID 1452; active = well fitted inhibition curve with a large enough effect; inconclusive = small, poorly fitted or top-dose-only effect; note: potency is the fitted concentration of half-maximal effect; nearly all actives have a fitted effect of over 55% in size
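Purified human 12hLO (150 nM final) was preincubated with compounds for 15 min at room temperature in 25 mM Hepes pH 7.0, 0.01% Triton X-100, then reacted with 40 uM arachidonic acid for 30 min. Hydroperoxide was detected with ferrous iron/xylenol orange.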
ALDH1A1 inh: inhibitors of human aldehyde dehydrogenase 1A1 | Potency, µM (doses to about 75.3 µM), for inactives: at the highest dose activity, negative = inhibition, actives largely listed as inhibitors | P00352 | Purified ALDH1A1, NADH fluorescence, propionaldehyde substrate | actives 7.3% (n = 220,000) | AID 1030;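 note: potency is the fitted concentration of half-maximal effect; plate controls were no enzyme wells and a reference inhibitor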
Target sequence (P00352 whole entry, looked up): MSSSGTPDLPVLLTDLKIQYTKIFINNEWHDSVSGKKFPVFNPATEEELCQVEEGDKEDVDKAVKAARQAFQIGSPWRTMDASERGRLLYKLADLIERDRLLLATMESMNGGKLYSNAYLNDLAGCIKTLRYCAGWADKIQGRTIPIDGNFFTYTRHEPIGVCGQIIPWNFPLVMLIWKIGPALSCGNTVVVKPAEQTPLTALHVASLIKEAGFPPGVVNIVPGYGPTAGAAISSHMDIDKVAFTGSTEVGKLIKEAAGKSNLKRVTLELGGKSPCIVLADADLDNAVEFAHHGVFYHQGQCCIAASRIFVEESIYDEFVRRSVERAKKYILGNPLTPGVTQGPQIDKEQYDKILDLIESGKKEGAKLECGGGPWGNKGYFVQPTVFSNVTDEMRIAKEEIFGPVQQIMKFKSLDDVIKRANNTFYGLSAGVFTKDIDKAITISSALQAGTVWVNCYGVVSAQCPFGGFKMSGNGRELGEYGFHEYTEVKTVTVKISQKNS
HPGD block: inhibitors of human 15-hydroxyprostaglandin dehydrogenase (HPGD); Potency, µM, for the others: at the highest dose activity change, negative = inhibition, usual class: inhibitors; actives 4.3% (n = 150,000); purified HPGD, NADH fluorescence kinetic, PGE2 substrate; note: potency is the fitted concentration of half-maximal effect
Target sequence (P15428 whole entry, looked up): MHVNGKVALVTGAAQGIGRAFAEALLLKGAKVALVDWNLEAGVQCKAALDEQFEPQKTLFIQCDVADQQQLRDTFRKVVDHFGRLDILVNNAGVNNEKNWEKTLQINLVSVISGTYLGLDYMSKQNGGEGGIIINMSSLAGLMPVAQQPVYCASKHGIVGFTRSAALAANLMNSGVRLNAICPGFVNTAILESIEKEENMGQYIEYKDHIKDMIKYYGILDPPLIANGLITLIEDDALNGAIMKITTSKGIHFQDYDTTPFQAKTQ
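NADH formation kinetics: reaction with 30 uM PGE2 and 1 mM NAD+ (final), 20 nM enzyme, Tris-HCl pH 8 with Tween 20, after 15 min compound preincubation at room temperature. Fluorescence change, last versus first of five reads.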
LMNA splice mod: modulators of lamin A splicing; AID 1487; actives 0.01% (n = 200,000); Potency, µM (titrated, usually from 46.1 µM), without a hit: top-dose ratio change, negative = inhibition, hits mostly inhibitors; HeLa LMNA splicing GFP/RFP minigene ratio, 48 h; active = well fitted inhibition curve with a large enough effect in the signal ratio, with a control signal flat, not every such curve was filed as active; inconclusive = small, poorly fitted or top-dose-only effect, or effect the other way, or a change in a side signal; the % refers to the signal ratio; note: potency is the fitted concentration of half-maximal effect
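S3 HeLa stable clones carrying a lamin A-EGFP splicing minigene plus DsRed2 were seeded at 600 cells/well in Opti-MEM with 2% FBS, pin-dosed and incubated 48 h at 37°C. Acumen cytometry (488 nm) gave the GFP/RFP total-intensity ratio.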
Active calls of the source: *; ? = inconclusive; · = not tested or not shown; [ ] = remark or other dose. Shown are actives, neighbours in structure and some others; about 10% of the full set was active somewhere. Unless noted, calls come from the whole dose curve; as a rule, active = well fitted inhibition curve with a large enough effect (not every such curve was filed as active); inconclusive = small, poorly fitted or top-dose-only effect, or another doubt; inactive = no such curve, though single readings can be large or run the other way. Unless noted, % is set by controls: 0 for no effect and ±100 for the full control effect.

SMILES | PNC inhibitor | ALOX12 inhib | ALDH1A1 inh | HPGD block | LMNA splice mod
Cc1ccc(-c2ccc(/C=N/N=C3/NC(=O)C(CC(=O)O)S3)o2)c([N+](=O)[O-])c1 (configuration not stated) | -10 | -10% | -4% | 18µM* | 1%
Cc1cccc(NC(=O)N2CCC(CN3CCCCCC3)CC2)c1C | · | · | · | · | -21%[46 µM]
CCOc1ccc(OCC)c(NS(=O)(=O)c2c(C(=O)N3CCC(C)CC3)c(C)n(C)c2C)c1 | · | · | · | · | -19%[46 µM]
CC(C)CNC(=O)[C@H](Cc1ccccc1)NC(=O)c1ccco1 | -11 | -8% | 40µM* | -7% | 1%
Cn1cc(S(=O)(=O)N2CCN(C(=O)c3ccco3)CC2)c(=O)n(C)c1=O | -23 | 1% | 1% | -12% | 9%
CC(C)(C)c1ccc(S(=O)(=O)NCc2ccc(C(=O)N3CCCC3)cc2)cc1 | 17 | -1% | 4µM* | ? | 3%
COCCNC(=O)c1cc(-c2ccccc2OC)on1 | 11 | -8% | ? | ? | -12%
CCS(=O)(=O)N1CCN(c2ccc(C(=O)NC3C4CC5CC(C4)CC3C5)cc2[N+](=O)[O-])CC1 (configuration not stated) | -13 | -2% | 7.1µM* | -1% | -3%
C=CCN1c2ccccc2[C@]23C[C@@H](C(=O)OC)N(S(=O)(=O)c4ccc(C)cc4)C2=NC(C(=O)OC)=C(C(=O)OC)[C@H]13 | · | -1%[11.4 µM] | -8%[13.5 µM] | -3% | 9%[9.22 µM]
COc1ccc(CCNc2ncnc3c2nnn3C)cc1 | · | · | · | · | 0%[46 µM]
Cc1cc(NC(=O)c2ccc(Br)c(S(=O)(=O)N3CCCC3)c2)no1 | ? | 4% | -6% | -3% | ?
Cc1ccc(S(=O)(=O)N2CCOCC2)cc1NC(=O)COC(=O)CNC(=O)c1ccc(C(C)(C)C)cc1 | -7 | 4% | 7.9µM* | -11% | 6%
O=C(COc1ccccc1)NC(=S)Nc1ccc(Br)cn1 | · | · | 7% | · | ·
CCN(CC)C[C@@H]1CCCCN1CC(=O)N1c2ccccc2C(=O)Nc2cccnc21 | · | -4% | 8% | -2% | ·
Cc1cc(C)n2c(-c3ccccc3Cl)nnc2n1 | -109* | 1% | ? | ? | -9%
CCCC(=O)NCCc1c(I)[nH]c2ccc(OC)cc12 | · | · | 20µM* | · | ·
Nc1nnc(CSCc2ccc(F)cc2)s1 | ? | -8% | 10µM* | 22µM* | 1%
N#CCSc1ccsc1C(=O)Nc1ccc(F)cc1 | 26 | -3% | 7.1µM* | 32µM* | -1%
COc1ccc(CNC(=O)c2cnc(C)cn2)c(OC)c1 | 5 | -13% | ? | -6% | 5%
CCCCCCCCCCCCCC(=O)N[C@@H](C)[C@H](O)c1ccccc1 | · | 27% | 0% | -11% | ·
O=C(COc1ccc(Cl)cc1)Nc1ccc(C(=O)NCc2cccnc2)cc1 | 110 | 3% | -7% | -12% | ?
CCC(=O)N1CCN(c2ccc(Cl)cc2NC(=O)Cc2ccccc2)CC1 | 21 | -2% | 5µM* | -5% | ?
OCC(O)C(O)C(O)C(O)CO (configuration not stated) | · | 2%[0.00818 µM] | 14% | -10% | ?
COc1ccc(NC(=O)C2CCCN(S(=O)(=O)c3cccc4nonc34)C2)cc1 (configuration not stated) | -1 | 4% | 6% | -8% | 1%
CC(C)Cn1c(N)c(C(=O)COC(=O)c2ccc([N+](=O)[O-])o2)c(=O)n(C)c1=O | · | · | 18µM* | · | -24%[46 µM]
SMILES | PNC inhibitor | ALOX12 inhib | ALDH1A1 inh | HPGD block | LMNA splice mod
Cn1cccc1C(=O)N1CCC2(CCCN(c3cccc(-c4ccccc4)c3)C2)CC1 | · | -11% | -14% | -20% | ·
CN(C)c1ccc(/C=C2/C(=O)N(c3ccc([N+](=O)[O-])cc3)N=C2N2CCOCC2)cc1 | 37 | -8% | 1.3µM* | -10% | 5%[0.0737 µM]
O=C(c1cc2nc(-c3ccc(F)cc3)cc(C(F)(F)F)n2n1)N1CCCC1 | -3 | -2% | 6% | 3.5µM* | ?
O=C(c1ccccc1Cl)N1CCC(c2nc3ccccc3s2)CC1 | · | · | · | · | -1%[46 µM]
O=c1[nH]c(-c2ccncc2)nc2ccccc12 | 7 | -3% | 7.9µM* | 7.1µM* | -8%
CCCCNC(=O)CCC1N=C2c3ccccc3N=C(SCC(=O)NCCc3ccc(OC)c(OC)c3)N2C1=O (configuration not stated) | · | · | · | · | 4%[46 µM]
COc1ccccc1-n1cc(-c2ccc(Cl)cc2)[nH]c1=O | 39 | -1% | 11µM* | -6% | -16%
Cc1ccc(C(=O)N2CCN(c3ccccc3)CC2)cc1C | -107* | -1% | ? | -10% | -13%
O=C(CCl)Nc1cn(-c2ccccc2)nc1-c1ccccc1 | · | · | 14µM* | · | ?
O=C(O)CC(SCC(=O)Nc1ccc(S(=O)(=O)N2CCCC2)cc1)C(=O)O (configuration not stated) | · | · | 8.9µM* | · | ?
Nc1ccc2nc(SCc3cccc(F)c3)sc2c1 | · | · | -14% | · | ?
C=CCN(CC=C)C(=O)CCc1nnc(CCc2c[nH]c3ccccc23)o1 | · | · | 5% | · | 13%[46 µM]
COc1ccc(O)c(/C=c2/sc3nc4cc(C)c(C)cc4n3c2=O)c1 | ? | -1% | ? | 7.9µM* | 0%
CCn1c(SCC(=O)Nc2ccc(OC)cc2)nc2nc3c(cc2c1=O)COC(C)(C)C3 | · | · | 2µM* | · | ·
CC(C)(C)SCCNS(=O)(=O)c1ccccc1 | 2 | -3% | ? | -11% | -5%
CNC(=O)C1CCC(Cn2c(=O)c3sccc3n(CC(=O)Nc3ccccc3)c2=O)CC1 (configuration not stated) | · | · | · | · | 3%[46 µM]
COc1ccc(NC(=S)c2ccncc2)cc1 | -22 | -2% | -1% | -5% | ?
CCN1C(=O)[C@H]2[C@H]3[C@H](O)[C@H](O)C/C(=N/OCc4ccccc4)[C@@H]3CC[C@@H]2C1=O | · | · | 4%[13.5 µM] | · | ·
O=C1[C@H]2[C@H]3[C@H](O)[C@H](O)C/C(=N/OC[C@@H](O)COCc4ccco4)[C@H]3CC[C@@H]2C(=O)N1C1CCCCC1 | · | · | -1%[13.5 µM] | · | ·
O=C1C=C[C@@H](O)[C@H]2[C@@H]3C(=O)N(Cc4ccccc4)C(=O)[C@@H]3CC[C@H]12 | · | · | 3.2µM* | · | ·
CCOC(=O)c1c(-c2ccc(OC)cc2)csc1NC(=O)CCN1C(=O)c2ccccc2C1=O | ? | 0% | 35µM* | 28µM* | -1%
Cc1cc(C)nc(SCc2nnc(SCC(=O)Nc3nccs3)n2C)n1 | -100* | 4% | 7% | -17% | -11%
CC(c1ccccc1)N1C(=O)C2C3C=CC(C4CC34)C2C1=O (configuration not stated) | · | · | 7% | · | 14%[46 µM]
COc1ccc(C(=O)OCC(=O)c2c(N)n(C)c(=O)n(C)c2=O)cc1OC | · | · | 3% | · | ·
Cc1ccc(S(=O)(=O)Nc2ccc(S(=O)(=O)NC(C)(C)C)cc2)cc1 | 20 | -10% | ? | -10% | -11%
O=C(COc1ccc(S(=O)(=O)N2CCCCC2)cc1)NCc1ccncc1 | -22 | 1% | 22µM* | -14% | -6%
CC1=C(C(=O)Nc2ccccc2)C(c2ccc[nH]2)n2ncnc2N1 (configuration not stated) | · | · | · | · | 1%[46 µM]
CC(=O)c1cc(NC(=O)c2ccccc2)c(=O)oc1C | · | · | 20µM* | · | ·
CC1CCN(C(c2cccs2)c2nnnn2Cc2ccccc2)CC1 (configuration not stated) | -5 | -4% | 2µM* | -19% | 7%
